Data published in ChEMBL document CHEMBL3988442, “University of Dundee, Small-Polar-MMV Screening Library” (2021).
For part of these data: Entries with a potency or affinity are not part of this list.

Legend:
Parameters in all cases: scale not given: direction of the effect not stated beside the values
[1] = target: Protein translocase subunit SecA (Escherichia coli (strain K12)) (UniProt P10408); assay: Assay to Identify E. coli SecA ATPase Inhibitors; format: functional; settings: 30 µM
[2] = target: T1, Ubiquitin-activating enzyme e1, putative (Leishmania donovani (strain BPK282A1)) (UniProt E9BSI1); assay: Leishmania donovani Ubiquitin Activating Enzyme (LdE1); format: functional; settings: 30 µM
T1 sequence (whole entry): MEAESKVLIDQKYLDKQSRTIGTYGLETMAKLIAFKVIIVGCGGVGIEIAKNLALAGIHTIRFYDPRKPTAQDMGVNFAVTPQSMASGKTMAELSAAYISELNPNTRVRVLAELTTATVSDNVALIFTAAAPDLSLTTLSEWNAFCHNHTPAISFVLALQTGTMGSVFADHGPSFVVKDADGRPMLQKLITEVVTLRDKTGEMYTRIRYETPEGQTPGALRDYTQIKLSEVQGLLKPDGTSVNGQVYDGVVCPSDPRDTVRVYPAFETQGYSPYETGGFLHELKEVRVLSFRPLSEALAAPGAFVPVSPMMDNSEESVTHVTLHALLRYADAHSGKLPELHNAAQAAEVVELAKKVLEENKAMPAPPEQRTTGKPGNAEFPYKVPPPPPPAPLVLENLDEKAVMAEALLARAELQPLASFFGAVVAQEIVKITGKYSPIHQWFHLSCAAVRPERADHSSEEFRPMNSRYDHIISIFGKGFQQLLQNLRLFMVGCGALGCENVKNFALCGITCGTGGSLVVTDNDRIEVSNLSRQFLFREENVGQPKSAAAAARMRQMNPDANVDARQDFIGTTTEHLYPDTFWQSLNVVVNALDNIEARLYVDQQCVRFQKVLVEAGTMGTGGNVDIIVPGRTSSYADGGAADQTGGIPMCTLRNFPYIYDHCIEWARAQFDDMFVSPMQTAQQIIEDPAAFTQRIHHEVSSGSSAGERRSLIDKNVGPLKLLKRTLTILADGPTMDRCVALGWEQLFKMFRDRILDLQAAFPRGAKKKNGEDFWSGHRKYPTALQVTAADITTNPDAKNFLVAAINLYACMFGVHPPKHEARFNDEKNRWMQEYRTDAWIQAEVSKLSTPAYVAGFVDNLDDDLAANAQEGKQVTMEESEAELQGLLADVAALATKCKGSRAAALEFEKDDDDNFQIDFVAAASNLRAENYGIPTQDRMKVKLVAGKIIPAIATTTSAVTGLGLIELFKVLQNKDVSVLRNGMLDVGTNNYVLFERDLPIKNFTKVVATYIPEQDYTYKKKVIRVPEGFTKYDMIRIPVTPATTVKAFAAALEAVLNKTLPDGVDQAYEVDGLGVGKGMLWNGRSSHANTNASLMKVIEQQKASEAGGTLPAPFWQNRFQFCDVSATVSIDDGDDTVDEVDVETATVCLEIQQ

[3] = target: Sialic acid-binding Ig-like lectin 9 (Homo sapiens) (UniProt Q9Y336); assay: Hs-Siglec9 ALPHAscreen SOP 20170721; settings: 10 µM
[4] = system: Trypanosoma cruzi; assay: Trypanosoma cruzi phosphomannomutase and mannose-1-phosphate guanylyltransferase assay; format: functional; settings: 10 µM
[5] = target: T2, Arginase-2, mitochondrial (Homo sapiens) (UniProt P78540); assay: in vitro enzyme assay to detect the production of urea directly proportional to the activity of Arginase II; format: functional; settings: 33.3 µM; further: in the data most compounds retested in dose-response had high values
T2 sequence (whole entry): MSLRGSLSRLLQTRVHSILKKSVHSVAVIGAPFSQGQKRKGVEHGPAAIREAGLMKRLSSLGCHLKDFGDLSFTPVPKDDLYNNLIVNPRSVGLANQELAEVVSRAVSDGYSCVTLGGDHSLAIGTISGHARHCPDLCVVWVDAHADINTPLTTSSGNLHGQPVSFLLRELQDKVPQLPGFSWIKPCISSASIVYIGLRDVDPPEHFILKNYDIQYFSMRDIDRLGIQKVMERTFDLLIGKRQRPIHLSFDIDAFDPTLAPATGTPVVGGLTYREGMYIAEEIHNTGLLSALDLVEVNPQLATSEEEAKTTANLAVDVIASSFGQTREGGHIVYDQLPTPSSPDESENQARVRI

[6] = target: T3, Proteasome subunit beta (Trypanosoma cruzi) (UniProt O96673); assay: Trypanosoma cruzi proteasome chymotrypsin-like activity (TcProtChymo) assay.; further: in the data most compounds retested in dose-response had high values; format: functional; settings: 9.37 µM
T3 sequence (whole entry): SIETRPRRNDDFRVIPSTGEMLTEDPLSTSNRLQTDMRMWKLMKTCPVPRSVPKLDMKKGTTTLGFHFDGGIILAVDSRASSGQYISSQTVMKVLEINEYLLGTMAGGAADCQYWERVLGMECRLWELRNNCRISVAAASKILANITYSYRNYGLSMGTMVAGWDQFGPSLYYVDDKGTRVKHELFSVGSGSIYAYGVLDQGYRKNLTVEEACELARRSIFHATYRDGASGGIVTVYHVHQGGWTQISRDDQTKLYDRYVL

[7] = organism: Homo sapiens; assay: To identify inhibition of the IFN signalling (Jak-Stat) pathway via expression of an eGFP reporter gene under the control of an IFN-stimulated response element (ISRE) containing MxA promoter.; format: functional; settings: 30 µM
[8] = target: T4, Tyrosyl-tRNA synthetase, putative (Trypanosoma cruzi (strain CL Brener)) (UniProt Q4DSP6); assay: Trypanosoma cruzi tyrosyl tRNA synthetase (TcYRS) _High Tyrosine SOP; format: functional; settings: 30 µM; further: in the data most compounds retested in dose-response had high values
T4 sequence (whole entry): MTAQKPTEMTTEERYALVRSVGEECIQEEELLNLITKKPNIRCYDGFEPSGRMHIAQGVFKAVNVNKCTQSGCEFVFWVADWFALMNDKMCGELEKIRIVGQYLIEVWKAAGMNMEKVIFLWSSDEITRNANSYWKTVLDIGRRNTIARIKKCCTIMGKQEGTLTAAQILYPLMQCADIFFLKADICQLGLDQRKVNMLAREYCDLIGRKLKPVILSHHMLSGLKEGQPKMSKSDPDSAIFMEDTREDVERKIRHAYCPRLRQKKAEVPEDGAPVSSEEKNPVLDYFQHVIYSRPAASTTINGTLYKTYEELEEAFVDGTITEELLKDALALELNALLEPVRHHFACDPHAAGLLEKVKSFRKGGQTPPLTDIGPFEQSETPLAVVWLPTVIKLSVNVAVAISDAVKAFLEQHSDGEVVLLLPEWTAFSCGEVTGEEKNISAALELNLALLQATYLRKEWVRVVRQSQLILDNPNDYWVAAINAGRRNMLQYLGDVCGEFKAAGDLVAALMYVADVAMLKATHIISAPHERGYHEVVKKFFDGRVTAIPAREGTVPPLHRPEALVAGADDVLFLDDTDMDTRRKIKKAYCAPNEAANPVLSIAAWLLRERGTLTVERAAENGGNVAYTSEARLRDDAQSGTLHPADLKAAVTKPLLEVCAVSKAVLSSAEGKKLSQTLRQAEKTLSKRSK

[9] = target: T4, Tyrosyl-tRNA synthetase, putative (Trypanosoma cruzi (strain CL Brener)); assay: Trypanosoma cruzi tyrosyl tRNA synthetase (TcYRS) SOP; format: functional; settings: 30 µM
[10] = target: Chromo domain-containing protein 1 (Saccharomyces cerevisiae (strain ATCC 204508 / S288c) (Baker's yeast)) (UniProt P32657); assay: ScCHD-1 Enzyme Inhibition Assay; format: functional; settings: 30 µM; further: in the data most compounds retested in dose-response had high values
Chain of Chromo domain-containing protein 1 (Saccharomyces cerevisiae (strain ATCC 204508 / S288c) (Baker's yeast)) (P32657 whole entry, the tested form may be a part): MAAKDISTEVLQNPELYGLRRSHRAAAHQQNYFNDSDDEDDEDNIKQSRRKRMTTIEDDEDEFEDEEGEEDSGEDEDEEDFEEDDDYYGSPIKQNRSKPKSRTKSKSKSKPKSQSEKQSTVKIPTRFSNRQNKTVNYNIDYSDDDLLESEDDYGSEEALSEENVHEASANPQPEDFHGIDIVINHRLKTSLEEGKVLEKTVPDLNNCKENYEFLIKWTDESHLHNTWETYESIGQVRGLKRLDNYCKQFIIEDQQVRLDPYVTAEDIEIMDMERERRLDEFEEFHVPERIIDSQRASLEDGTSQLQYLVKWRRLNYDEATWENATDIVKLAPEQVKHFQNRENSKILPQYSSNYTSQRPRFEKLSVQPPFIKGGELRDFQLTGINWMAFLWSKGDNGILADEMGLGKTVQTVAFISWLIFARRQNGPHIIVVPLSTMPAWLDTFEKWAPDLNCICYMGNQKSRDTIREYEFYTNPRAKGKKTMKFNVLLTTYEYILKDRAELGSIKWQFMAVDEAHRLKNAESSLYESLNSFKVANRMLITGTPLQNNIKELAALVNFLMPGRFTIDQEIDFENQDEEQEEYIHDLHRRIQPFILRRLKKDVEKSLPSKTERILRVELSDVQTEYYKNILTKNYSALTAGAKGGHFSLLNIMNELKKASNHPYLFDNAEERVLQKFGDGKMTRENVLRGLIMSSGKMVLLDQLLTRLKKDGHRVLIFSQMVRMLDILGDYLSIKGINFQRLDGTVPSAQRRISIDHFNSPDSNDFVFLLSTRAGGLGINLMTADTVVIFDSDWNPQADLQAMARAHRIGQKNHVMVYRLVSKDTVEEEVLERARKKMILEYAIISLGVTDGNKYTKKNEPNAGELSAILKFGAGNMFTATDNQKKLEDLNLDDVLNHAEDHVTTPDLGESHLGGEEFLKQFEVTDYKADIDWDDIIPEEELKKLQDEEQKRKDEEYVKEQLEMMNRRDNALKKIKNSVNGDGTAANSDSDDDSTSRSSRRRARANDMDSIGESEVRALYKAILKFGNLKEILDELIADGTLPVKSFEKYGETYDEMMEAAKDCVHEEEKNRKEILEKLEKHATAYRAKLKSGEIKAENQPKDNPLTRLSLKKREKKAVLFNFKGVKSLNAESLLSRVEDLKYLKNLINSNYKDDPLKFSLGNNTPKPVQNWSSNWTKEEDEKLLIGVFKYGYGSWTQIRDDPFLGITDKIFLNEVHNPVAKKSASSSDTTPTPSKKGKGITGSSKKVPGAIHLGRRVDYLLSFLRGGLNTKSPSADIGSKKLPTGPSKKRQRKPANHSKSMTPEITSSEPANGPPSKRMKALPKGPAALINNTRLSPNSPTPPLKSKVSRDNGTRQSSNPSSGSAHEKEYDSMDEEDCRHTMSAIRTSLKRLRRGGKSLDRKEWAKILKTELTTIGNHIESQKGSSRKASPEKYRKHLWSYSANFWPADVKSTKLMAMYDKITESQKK

Chain of Sialic acid-binding Ig-like lectin 9 (Homo sapiens) (Q9Y336 whole entry): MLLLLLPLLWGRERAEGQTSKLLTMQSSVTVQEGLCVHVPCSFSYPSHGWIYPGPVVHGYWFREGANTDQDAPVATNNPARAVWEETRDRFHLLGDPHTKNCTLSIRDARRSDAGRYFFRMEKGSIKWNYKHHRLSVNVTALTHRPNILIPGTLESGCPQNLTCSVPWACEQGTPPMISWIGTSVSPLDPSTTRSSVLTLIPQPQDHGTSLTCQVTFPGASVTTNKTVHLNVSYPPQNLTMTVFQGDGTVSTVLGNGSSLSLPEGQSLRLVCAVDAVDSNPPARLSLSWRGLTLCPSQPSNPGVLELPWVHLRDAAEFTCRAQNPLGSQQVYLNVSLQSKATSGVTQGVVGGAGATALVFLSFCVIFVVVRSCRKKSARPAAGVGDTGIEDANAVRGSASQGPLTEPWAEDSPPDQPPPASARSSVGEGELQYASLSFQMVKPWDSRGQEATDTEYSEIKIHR
Chain of Protein translocase subunit SecA (Escherichia coli (strain K12)) (P10408 whole entry): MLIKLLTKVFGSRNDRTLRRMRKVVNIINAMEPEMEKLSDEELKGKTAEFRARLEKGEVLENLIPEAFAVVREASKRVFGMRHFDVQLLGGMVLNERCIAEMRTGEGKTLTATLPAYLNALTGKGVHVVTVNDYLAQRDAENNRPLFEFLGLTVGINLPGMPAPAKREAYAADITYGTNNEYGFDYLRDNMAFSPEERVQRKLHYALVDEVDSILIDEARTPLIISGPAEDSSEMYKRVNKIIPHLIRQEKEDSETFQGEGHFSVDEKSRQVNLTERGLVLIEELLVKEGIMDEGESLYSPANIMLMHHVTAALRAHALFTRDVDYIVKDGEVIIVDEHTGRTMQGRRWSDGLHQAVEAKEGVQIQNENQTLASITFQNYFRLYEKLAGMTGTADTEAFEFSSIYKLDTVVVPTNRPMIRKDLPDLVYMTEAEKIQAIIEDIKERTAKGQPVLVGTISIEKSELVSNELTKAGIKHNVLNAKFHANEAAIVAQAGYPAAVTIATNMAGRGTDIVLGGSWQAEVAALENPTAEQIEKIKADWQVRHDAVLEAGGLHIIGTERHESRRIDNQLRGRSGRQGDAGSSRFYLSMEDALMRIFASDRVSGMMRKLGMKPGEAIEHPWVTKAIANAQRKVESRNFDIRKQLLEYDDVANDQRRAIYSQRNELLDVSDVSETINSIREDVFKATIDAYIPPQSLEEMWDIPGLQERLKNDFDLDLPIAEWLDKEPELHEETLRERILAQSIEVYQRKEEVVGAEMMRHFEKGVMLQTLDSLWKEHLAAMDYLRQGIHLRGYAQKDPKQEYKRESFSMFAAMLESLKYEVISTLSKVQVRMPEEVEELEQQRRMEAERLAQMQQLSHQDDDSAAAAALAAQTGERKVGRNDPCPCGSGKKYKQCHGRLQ

Row | SMILES | Percent Effect [1] [%] | Percent Effect [2] [%] | Percent Effect [3] [%] | Percent Effect [4] [%] | Percent Effect [5] [%] | Percent Effect [6] [%] | Percent Effect [7] [%] | Percent Effect [8] [%] | Percent Effect [9] [%] | Percent Effect [10] [%]
1 | CCc1nnc2n1CCN(Cc1nc(-c3ccoc3)no1)C2 | -4.35 | 5.13 | 5.33 | 4.22 | 1.64 | 9.47 | -10.4 | 12 | 22.9 | -4.51
2 | CC(C)N1CCCC2(CCN(C(=O)CCCn3ccnc3)C2)C1=O (stereo not given) | -6.84 | 2.7 | 0.678 | -2.62 | -1.75 | 13.4 | -5.32 | 4.79 | 12.2 | -0.546
3 | Cc1nc(C2CCCN2Cc2ncc(C(C)C)o2)no1 (stereo not given) | -0.503 | 2.67 | -1.37 | -0.803 | -0.444 | 1.44 | 13.4 | -1.58 | -5.13 | -7.52
4 | Cc1nn2cccnc2c1C(=O)N1CCCC(Nc2ccccc2)C1 (stereo not given) | -3.41 | 0 | 1 | -0.803 | 7.54 | -2.46 | -3.46 | 5.79 | 5.13 | 8.56
5 | O=C(NCCn1ccnc1)N1CCN(c2nccs2)CC1 | -0.752 | 15.6 | -5.93 | -7.28 | 4.71 | 18.2 | 6.33 | 2.94 | 7.06 | -11.9
6 | CC(NCc1c(C(C)C)nn(C)c1N1CCOCC1)C(N)=O (stereo not given) | -5.06 | 7.69 | -15.9 | -3.66 | -1.23 | 14.8 | 16.4 | 0.478 | 8.43 | -6.18
7 | Cc1nc(CN2CCN(Cc3nccn3C)CC2)no1 | -4.99 | 8 | -1.66 | 3.21 | -1.77 | 4.16 | 11.1 | 5.79 | 15.4 | -11.3
8 | CC(C)n1ccnc1C1CCN(C(=O)c2cc[nH]n2)CC1 | -1.49 | 8.11 | 10.9 | 5.53 | 14.3 | 13.2 | 31.6 | 7.98 | 19.5 | -4.41
9 | O=C(CN1CCCC(c2ccc(C(=O)O)cc2)C1)NC1CC1 (stereo not given) | -9.44 | 5.41 | 8.6 | 7.08 | 8.04 | 1.2 | -14.3 | 6.92 | 12.2 | -1.84
10 | CC(C)(C)c1n[nH]c(C2CN(C(=O)CCC3CC3)CCO2)n1 (stereo not given) | -3.72 | 5.13 | -3.95 | 9.86 | -1.23 | 5.38 | -22.9 | 3.35 | 13.2 | -2.58
11 | CCOC1COC2(CCN(Cc3ccc4c(c3)OCO4)CC2)C1 (stereo not given) | -2.81 | 19.5 | 5.28 | -1.13 | 3.65 | 5.06 | 17.9 | 8.7 | 12.5 | -4.64
12 | O=C(CCCOc1ccccc1Cl)N1CCCC(n2cncn2)C1 (stereo not given) | -2.02 | 5.13 | -18.2 | 6.1 | -13.9 | -5.03 | -5.2 | 1.44 | 6.02 | 0.499
